Laboratory results published in PubChem BioAssay.
Unmarked numbers belong to inactive results.

Assay: E. coli growth modulation, two-sided OD650, primary screen, E. coli filamentation project, strain DRC41, 24 h (AID 1093);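 note: MC1000 strain lacking acrAB efflux and sulA so SOS filamentation is blocked; test concentration not given here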
Settings: OD650, 24 h, higher = more signal, called active from +8 up or from −8 down

| SMILES | z-score |
| --- | --- |
| COC(=O)c1c(CC[C@@H](CO)NC(=O)NCCc2c[nH]c3ccccc23)oc(C(=O)Cc2ccccc2)c1C(=O)OC | 0.528 |
| CC(C)[Si](C#CCCCC#N)(Oc1ccccc1Br)C(C)C | -0.146 |
| COc1cc(CO)cc(I)c1O[C@H]1C=C(C(=O)NCCO)C[C@@H](N(C(=O)c2cc3ccccc3oc2=O)C2CCCCCC2)[C@@H]1O | 1.86 |
| C=CCC(OC(C)=O)[C@@H]1[C@@H](N(Cc2ccc(-c3cccc(C(F)(F)F)c3)o2)C(=O)c2cccc3ccccc23)c2cc(OCCCO)ccc2N1C(=O)Cc1ccc2ccccc2c1 (stereo partly drawn) | -0.57 |
| CC(c1ccccc1)C(O)C1C=CC2C(=O)N(C)C(=O)C2N1NC(=O)OC(C)(C)C (stereo not drawn) | 0.0596 |
| COc1ccc(CCNC(=O)[C@@]2(C)c3ccccc3C(=O)N(c3ccc(C)cn3)[C@H]2c2ccc(CO)cc2)cc1 | -0.121 |
| C#CCNCc1ccccc1 | -0.276 |
| CC[C@@H]1C=C(C(=O)O)[C@H](c2ccc(C)cc2)N1S(=O)(=O)c1ccc(C)cc1 | -0.552 |
| COCCCNC(=O)[C@@H]1c2ccccc2C(=O)N(Cc2ccccc2OC)[C@H]1c1ccc(CO)cc1 | -0.0935 |
| C=CCOC(=O)[C@H]1[C@@H]2C(=O)O[C@@H](c3ccccc3)[C@@H](c3ccccc3)N2[C@@H](c2ccc(OCCOC(=O)[C@@H]3C[C@@H]4C(=O)N5CCC[C@H]5C(=O)N4[C@@H]3c3cccc(OCCO)c3)cc2)[C@]12C(=O)Nc1ccc(I)cc12 | -0.443 |
| CC(=O)NCCCC[C@@H]1NC(=O)[C@H]2C[C@@H](C(=O)O)[C@@H](c3ccc(O)cc3)N2C1=O | -0.817 |
| CCCC=C(CCC)[C@@H](NS(=O)(=O)c1ccc(Cl)cc1)c1ccc(C(=O)OC)cc1 | 0.0177 |
| [N-]=[N+]=NCc1ccccc1[C@@H]1OC(c2ccc(OCCCO)cc2)=N[C@]1(CCS(=O)(=O)c1ccccc1)C(=O)N1CCCCC1 | 0.622 |
| C=CCC(OC(C)=O)[C@@H]1[C@@H](N(Cc2ccc(-c3ccccc3)cc2)C(=O)Cc2ccc(F)cc2)c2cc(OCCCO)ccc2N1C(=O)c1ccc2ccccc2c1 (stereo partly drawn) | 0.0919 |
| CCCCCCCCCCC(O)C1C=CC2C(=O)NC(=O)C2N1Nc1ccc(Cl)cc1Cl (stereo not drawn) | -2.39 |
| COc1ccc([Si](C)(C)[C@@H]2[C@@H](CCn3cc(CCO)nn3)O[C@]3(C(=O)N(Cc4cccc(N5C(=O)c6cccc7cccc5c67)c4)c4ccccc43)[C@H]2C)cc1 | 1.17 |
| COCCCNC(=O)[C@@]1(CCS(=O)(=O)c2ccccc2)N=C(c2ccc(OCCCO)cc2)O[C@H]1c1ccccc1N=[N+]=[N-] | 0.299 |
| O[C@@H](Cc1ccccc1)[C@@H](/C=C/C1CC1)NCc1cccc(Cl)c1 | -0.59 |
| CCC(CC)C(O)C1C=CC2C(=O)N(c3ccccc3)C(=O)C2N1Nc1ccccc1 (stereo not drawn) | 0.272 |
| COC(=O)[C@@]1(Cc2ccccc2)[C@H]2c3cc(C(=O)N4CCCC4)n(Cc4ccc(O)c(OC)c4)c3C[C@H]2CN1C(=O)c1ccccc1 | -0.667 |
| COCCCNC(=O)[C@@]1(Cc2ccccc2CN=[N+]=[N-])N=C(c2ccc(OCCCO)cc2)O[C@H]1c1ccccc1CN=[N+]=[N-] | 1.71 |
| COc1ccc(-c2cc3c(c(Cc4ccccc4)n2)[Si](C(C)C)(C(C)C)OC3)cn1 | -1.41 |
| CC(C)(C)OC(=O)CC[C@]1(C(=O)NCCN2CCOCC2)COC(c2ccc(OCCCO)cc2)=N1 | 0.99 |
| CC(C)[Si](C#CCCCC#N)(O[C@H](c1ccccc1)c1cn(Cc2cccc(Cl)c2)nn1)C(C)C | 1.79 |
| COc1ccc(C(=O)Nc2ccc(CN3C(=O)[C@]4(O[C@H](CC(=O)N5CCC[C@H]5CO)[C@@H]([Si](C)(C)c5ccc(OC)cc5)[C@@H]4C)c4ccccc43)cc2)cc1 | -0.481 |
| CC(C)(C)OC(=O)CC[C@@]1(C(=O)N2CCCCC2)N=C(c2ccc(OCCCO)cc2)O[C@@H]1c1ccccc1 | -0.223 |
| O=C1NC(=O)C2C1C=CC(C(O)C1CC=CCC1)N2Nc1ccccn1 (stereo not drawn) | -0.813 |
| [N-]=[N+]=Nc1ccccc1C[C@]1(C(=O)N2CCCCC2)COC(c2ccc(OCCCO)cc2)=N1 | 1.75 |
